# According to PubChem BioAssay:
# Several values for one entry are separate records, joined by “and”; a condition that tells them apart may be missing. Equal entries are not always repeated. Results filed as inconclusive are left out. Activity calls are given as the source filed them. Unless noted, cut-off not given; nearly all actives show AC50 up to about 26 µM.
# Legend:
# [1] = viability loss in pontine glioma line – cell-based, SU-DIPG-XIII, MIPE4.0, CellTiter-Glo, qHTS, dose response (AID 1347061; cut-off not given, nearly all actives have AC50 up to about 37 µM;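 further: cells exposed to compound for 48 hours before readout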); settings: CellTiter-Glo ATP luminescence
# [2] = viability loss in pontine glioma line – cell-based, JHH-DIPG-1, MIPE4.0, CellTiter-Glo, qHTS, dose response (AID 1347062; cut-off not given, nearly all actives have AC50 up to about 27 µM;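 on AC50: cells exposed to compound for two days before readout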); settings: JHH-DIPG-1 viability, CellTiter-Glo ATP luminescence
# [3] = viability loss in pontine glioma line – cell-based, SU-DIPG-XIII, MIPE5.0, CellTiter-Glo, qHTS, dose response (AID 1347064; cut-off not given, nearly all actives have AC50 up to about 23 µM;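 on AC50: cells exposed to compound for 48 hours before the viability read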); settings: CellTiter-Glo ATP luminescence
# [4] = growth inhibition of DIPG cells – cell-based, MIPE4.0 library, CellTiter-Glo luminescence, qHTS (AID 1347066; cut-off not given, nearly all actives have AC50 up to about 30 µM;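 further: cells exposed to compound for 48 hours before readout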); settings: SU-DIPG-VI viability, CellTiter-Glo ATP luminescence
# [5] = viability loss in pontine glioma line – cell-based, SU-DIPG-IV, MIPE4.0, CellTiter-Glo, qHTS, dose response (AID 1347063; cut-off not given, nearly all actives have AC50 up to about 30 µM;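 further: compound exposure lasted 48 hours before the viability readout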); settings: CellTiter-Glo ATP luminescence
# [6] = viability loss in pontine glioma line – cell-based, SU-DIPG-XXV, MIPE5.0, CellTiter-Glo, qHTS, dose response (AID 1347065); settings: CellTiter-Glo ATP luminescence;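 further: cells exposed to compound for 48 hours before ATP readout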
# [7] = JHH-DIPG-1 glioma cell viability, MIPE5.0 library, CellTiter-Glo luminescence, qHTS (AID 1347067); settings: JHH-DIPG-1 glioma viability, CellTiter-Glo ATP luminescence;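 further: cells exposed to compound for 48 hours before readout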
# [8] = viability loss in pontine glioma line – cell-based, SU-DIPG-XVII, MIPE5.0, CellTiter-Glo, qHTS, dose response (AID 1347060); settings: CellTiter-Glo ATP luminescence;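 on AC50: cells exposed to compound for 48 hours before viability readout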
# [9] = liver-stage malaria parasite load reduction – cell-based, known kinase inhibitor set, luminescence, hepatoma host viability (AID 624392; call rule not given here;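 further: infected cells incubated roughly two days before readout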); settings: Plasmodium liver stage in hepatoma cells, luciferase luminescence, concentration not given here; liver cell % of control: measured here: host liver cell viability; parasite % of control: stronger effect = lower value
smiles,measurement,setting,value
FC(F)(F)c1ccc(/C=C/c2nc(COc3ccc(CCCCn4ccnn4)cc3)co2)cc1,outcome,[1],inactive
same,outcome,[2],inactive
same,outcome,[3],inactive
same,outcome,[4],inactive
O=C(c1ccc(Nc2nccc(-c3cc4ccccc4s3)n2)cc1)N1CCC(N2CCCC2)CC1,AC50,[1],23.5 µM (active)
same,AC50,[2],18.7 µM (active)
same,AC50,[5],8.33 µM (active)
same,AC50,[3],8.33 µM (active)
same,AC50,[6],7.42 µM (active)
same,AC50,[4],18.7 µM (active)
same,AC50,[7],9.34 µM (active)
Clc1ccc(-c2nc3sccn3c2/C=N/OCc2ccc(Cl)c(Cl)c2)cc1,outcome,[2],inactive
same,outcome,[5],inactive
same,AC50,[3],20.9 µM (active)
same,AC50,[6],23.5 µM (active)
same,outcome,[4],inactive
same,outcome,[7],inactive
Nc1nccc(-c2ccc3noc(-c4ccc(Cl)cc4)c3c2)n1,outcome,[2],inactive
same,AC50,[6],20.9 µM (active)
same,outcome,[4],inactive
CN(CCOc1ccc(-c2ccc3c(c2)OCO3)cc1C(C)(C)C)CC(=O)O,AC50,[7],23.5 µM (active)
COc1cc(SC)ccc1C(=O)N1CCC(Cc2ccccc2)CC1,outcome,[8],inactive
same,outcome,[3],inactive
same,outcome,[6],inactive
N#C/C(=C\c1ccc(O)c(O)c1)C(=O)NCc1ccccc1,outcome,[2],inactive
COc1cc2c(cc1O)CC[C@@H]1[C@@H]2CC[C@]2(C)[C@@H](O)CC[C@@H]12,AC50,[8],1.32 µM (active)
same,AC50,[6],1.48 µM (active)
same,AC50,[7],3.72 µM (active)
Oc1ccc(Nc2nc(-c3ccc(Cl)cc3)cs2)cc1,AC50,[6],5.9 µM (active)
C[C@@H](N)C1CCC(C(=O)Nc2ccncc2)CC1 (stereo partly drawn),outcome,[1],inactive
same,outcome,[2],inactive
same,outcome,[5],inactive
same,outcome,[3],inactive
same,outcome,[6],inactive
same,outcome,[4],inactive
same,outcome,[7],inactive
Nc1ncnc2c1ncn2[C@@H]1O[C@H](CO)C[C@H]1O,outcome,[1],inactive
same,outcome,[2],inactive
same,outcome,[5],inactive
same,outcome,[7],inactive
COc1ccc(-c2oc3cc(OC)ccc3c2C(=O)c2ccc(C#N)cc2)cc1,outcome,[1],inactive
same,outcome,[2],inactive
CC(C)N(CCC(=O)c1ccc2ccccc2c1)Cc1ccccc1,AC50,[8],7.42 µM (active)
same,AC50,[3],7.42 µM (active)
same,AC50,[6],6.61 µM (active)
same,AC50,[7],4.17 µM (active)
N#CC(=C(/N)Sc1ccccc1N)/C(C#N)=C(\N)Sc1ccccc1N,AC50,[5],8.33 µM (active)
Cc1cccc(C#Cc2ccccc2)n1,outcome,[1],inactive
same,outcome,[2],inactive
same,outcome,[5],inactive
same,outcome,[4],inactive
CC(C)(Sc1ccc(CCN(CCCCC2CCCCC2)C(=O)NC2CCCCC2)cc1)C(=O)O,outcome,[2],inactive
same,outcome,[4],inactive
O=C(/C=C/c1c(C(=O)O)[nH]c2cc(Cl)cc(Cl)c12)Nc1ccccc1,outcome,[1],inactive
same,outcome,[2],inactive
same,outcome,[5],inactive
same,outcome,[4],inactive
CNC(=O)[C@H]1O[C@@H](n2cnc3c(NCc4cccc(I)c4)nc(Cl)nc32)[C@H](O)[C@@H]1O,AC50,[8],18.6 µM (active)
same,AC50,[3],16.6 µM (active)
same,AC50,[7],23.5 µM (active)
O=c1cc(N2CCOCC2)oc2c(-c3ccccc3)cccc12,outcome,[1],inactive
same,AC50,[5],2.64 µM (active)
same,outcome,[3],inactive
C[C@H](NC(=O)c1sccc1OCc1ccc(Cl)cc1)c1ccccc1,AC50,[5],18.7 µM (active)
same,AC50,[3],11.8 µM (active)
same,AC50,[6],16.6 µM (active)
same,AC50,[7],18.6 µM (active)
O=S(=O)(NCCNC/C=C/c1ccc(Br)cc1)c1cccc2cnccc12,AC50,[5],16.6 µM (active)
same,AC50,[6],23.5 µM (active)
same,AC50,[7],16.6 µM (active)
Oc1ccc(-c2nc(-c3ccc(F)cc3)c(-c3ccncc3)[nH]2)cc1,liver cell % of control,[9],85.2% and 83.2% and 90.8%
same,parasite % of control,[9],14.8% (inactive) and 19.2% (inactive) and 29.9% (inactive)
same,AC50,[1],5.9 µM (active)
same,outcome,[2],inactive
same,AC50,[5],23.5 µM (active)
same,outcome,[4],inactive
N#C/C(=C(/N)Sc1ccc(N)cc1)c1ccccc1C(F)(F)F,AC50,[1],18.7 µM (active)
same,outcome,[6],inactive
same,outcome,[4],inactive
NC(=O)c1ccc(-c2nc(-c3ccc4c(c3)OCCO4)c(-c3ccccn3)[nH]2)cc1,outcome,[2],inactive
same,AC50,[3],13.2 µM (active)
same,outcome,[4],inactive
same,AC50,[7],20.9 µM (active)
